Among the data in PubChem BioAssay (NCATS) are Potency values, retold here.

Structures are written as SMILES. Records with an inconclusive call do not appear. A call without a number means that no potency is given here. Activity calls are given as the source filed them. The call rests on the fitted dose curve; in most records, active means well fitted inhibition curve with a large enough effect; inconclusive means small, poorly fitted or top-dose-only effect; inactive means flat fitted curve, though single readings scatter.
Potency means the concentration at half of the fitted maximal effect.

Chain of Dual specificity protein kinase CLK4 (Homo sapiens) (Q9HAZ1 whole entry, looked up): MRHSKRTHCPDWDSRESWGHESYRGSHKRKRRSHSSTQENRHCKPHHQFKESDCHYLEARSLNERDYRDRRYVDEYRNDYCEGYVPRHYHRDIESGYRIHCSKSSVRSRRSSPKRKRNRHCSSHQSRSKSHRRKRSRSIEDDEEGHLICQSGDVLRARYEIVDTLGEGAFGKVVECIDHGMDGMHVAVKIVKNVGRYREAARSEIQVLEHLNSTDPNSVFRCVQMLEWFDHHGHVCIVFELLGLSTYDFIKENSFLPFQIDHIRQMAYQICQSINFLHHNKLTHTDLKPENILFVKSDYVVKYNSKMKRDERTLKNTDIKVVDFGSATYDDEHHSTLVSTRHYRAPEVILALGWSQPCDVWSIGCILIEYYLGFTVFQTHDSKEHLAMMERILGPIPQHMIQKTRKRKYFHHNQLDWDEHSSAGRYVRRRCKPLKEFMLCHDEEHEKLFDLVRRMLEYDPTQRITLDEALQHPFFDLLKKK

The target of the test is Dual specificity protein kinase CLK4 (Homo sapiens) (UniProt Q9HAZ1). Briefly: qHTS Assay for Inhibitors of CDC-like Kinase 4 (ADP-FP Assay) (AID 1795). Further: nearly all actives have a fitted effect of over 60% in size. Particulars: Transcreener ADP fluorescence polarization; series mostly up to 50 µM. As to the method:
NIH Molecular Libraries Probe Production Centers Network [MLPCN] NIH Chemical Genomics Center [NCGC] MLPCN Grant: 1R03MH084827-01 Assay Submitter (PI): Tom Misteli NCGC Assay Overview: Clk4 (Invitrogen cat # PV3839) was assayed using ATP and the RS repeat peptide (AnaSpec cat # 61722) as substrates using Transcreener (trade mark), a competitive fluorescence polarization (FP) assay. For the present assay, we used the Orange TranscreenerTM ADP2 (BellBrooks Labs, Madison, Wis) detection system to monitor ADP production in the kinase reaction. […] This allows the ADP tracer to freely rotate leading to a decrease in the observed FP value. The amount of ADP produced can then be calculated using a calibration curve. The positive control for the assay was TG003 (Sigma-Aldrich, cat # 300801-52-9) which is a Clk4 inhibitor [2].
NCGC Assay Protocol Summary: Two uL/well of substrate-buffer solution (100 uM RS peptide, 1 uM ATP, 25 mM Tris pH7.5, 10 mM MgCl2, 0.5 mM EGTA, 2.5 mM DTT, 0.01% Triton X-100 final concentration) was dispensed into 1,536-well assay plates (Greiner, solid black medium-binding plates) with Aurora Discovery BioRAPTR Flying Reagent Dispenser (FRD; Beckton-Dickenson). Using a Kalypsys pin tool equipped with a 1,536-pin tool, 23 nL of compound solution was transferred to the assay plate. Two uL/well Clk4-buffer solution (6.25 nM Clk4, 25 mM Tris pH 7.5, 10 mM MgCl2, 0.5 mM EGTA, 2.5 mM DTT, 0.01% Triton X-100, final concentration) was then added using the FRD yielding a total kinase reaction volume of 4 uL/ well. Then 4 uL/well of detection mixture (4 nM orange fluorescent tracer, 1 ug/mL ADP antibody, final concentration) was then added after an hour and the polarization signal was measured using the EnVision plate reader (PerkinElmer, Waltham, MA) after 30 min of room temperature incubation using the following filters and program settings: BODIPY TMR FP dual Enh mirror (barcode 682); BODIPY-TMR 531 (barcode 105) excitation; BODIPY-TMR FP P/S polarized 595 nm filters (barcodes 210 and 211, respectively); 100% light; 150 flashes; 1.35 G-factor; Detector gains were 685 for the 1st detector; 630 for the 2nd detector.
Background: Quantitative high-throughput screening tests each substance at several concentrations.
Take `Cn1c(=O)c(-c2cc(F)cc(F)c2)nc2cnc(Nc3ccccc3)nc21`: the Potency entry is “inactive”.

Consider `COCCn1c(=O)c(-c2ccccc2)nc2cnc(N3CCN(C)CC3)nc21`, for which the Potency entry is “inactive”.

Consider `CN1CCN(c2ncc3nc(-c4cccc(C#N)c4)c(=O)n(C)c3n2)CC1`, for which the Potency entry is “inactive”.

`COc1ccc(-c2nc3cnc(N(C)C)nc3n(-c3ccccc3)c2=O)cc1`: the Potency entry is “inactive”.

Take `COc1cccc(Cn2c(=O)c(-c3cn(C)c4ccccc34)nc3cnc(OC)nc32)c1`: the Potency entry is “inactive”.

Take `CCNc1ncc2nc(-c3ccc(OC)cc3)c(=O)n(CCC#N)c2n1`: the Potency result is “inactive”.

As to `c1ccc(Nc2ncnc3ccc(-c4ccoc4)cc23)cc1`, the Potency was 0.447 µM (active).

Take `Cn1cc(-c2nc3cnc(N4CCOCC4)nc3n(CCC#N)c2=O)c2ccccc21`: the Potency result is “inactive”.

As to `COc1ccc(-n2c(=O)c(CCc3ccccc3)nc3cnc(N4CCN(C)CC4)nc32)cc1`, the Potency entry is “inactive”.

In the case of `c1cncc(CNc2ccnc(-c3cccnc3)n2)c1`, the Potency result is “inactive”.

As for `Cc1cnc(CNc2ncncc2-c2ccccc2C)cn1`, the Potency entry is “inactive”.

With `c1cncc(CNc2ncncc2-c2ccoc2)c1`, the Potency result was “inactive”.

Consider `CCNc1ncc2nc(-c3ccc(Cl)cc3)c(=O)n(Cc3cccs3)c2n1`, for which the Potency result is “inactive”.

For the compound `COCCNc1ccnc(-c2ccccc2C)n1`, the Potency entry is “inactive”.

Take `CN(C)c1ncnc2ccc(-c3ccc4c(c3)OCO4)cc12`: the Potency was 0.1 µM (active).

As for `CN1CCN(c2ncc3nc(-c4cccc(C#N)c4)c(=O)n(CCC#N)c3n2)CC1`, the Potency entry was “inactive”.

With `COc1cccc(Cn2c(=O)c(-c3cccc(C#N)c3)nc3cnc(OC)nc32)c1`, the Potency result is “inactive”.

Take `CS(=O)(=O)Nc1cccc(-c2nccc(Nc3ccc(F)cc3)n2)c1`: the Potency was 11.2 µM (active).

Take `N#Cc1cccc(-c2cncnc2NCc2cccnc2)c1`: the Potency entry is “inactive”.

With `COCCn1c(=O)c(-c2cccc(C#N)c2)nc2cnc(N3CCN(C)CC3)nc21`, the Potency entry is “inactive”.

Consider `COc1cccc(Cn2c(=O)c(-c3cccs3)nc3cnc(N4CCOCC4)nc32)c1`, for which the Potency result was “inactive”.

On to `COc1cccc(-c2nc(NCc3ccccc3OC)c3ccccc3n2)c1`, for which the Potency entry is “inactive”.

For the compound `COCCn1c(=O)c(-c2cccc(C#N)c2)nc2cnc(N3CCOCC3)nc21`, the Potency entry was “inactive”.

As to `COc1ccccc1-c1cc(-n2ccnc2)ncn1`, the Potency is 8.91 µM (active).

Regarding `COc1ccc(CNc2ccnc(-c3cccc(NS(C)(=O)=O)c3)n2)c(OC)c1`, the Potency result was “inactive”.

Regarding `COCCn1c(=O)c(-c2cc(F)cc(F)c2)nc2cnc(N(C)C)nc21`, the Potency result was “inactive”.

As to `CN(C)c1ccc(-c2cncnc2N(C)Cc2ccco2)cc1`, the Potency result is “inactive”.

Take `COc1ccc(-c2nc3cnc(N(C)C)nc3n(CCC#N)c2=O)cc1`: the Potency entry was “inactive”.

In the case of `CCNc1ncc2nc(-c3cc(F)cc(F)c3)c(=O)n(CCOC)c2n1`, the Potency result was “inactive”.

As to `CCNc1ncc2nc(-c3cc(F)cc(F)c3)c(=O)n(CCc3ccccc3)c2n1`, the Potency entry is “inactive”.

Consider `FC(F)(F)c1ccccc1-c1nccc(NCCN2CCOCC2)n1`, for which the Potency result is “inactive”.

For the compound `Cc1ccccc1-c1cncnc1NCc1cccnc1`, the Potency result is “inactive”.

In the case of `COc1cccc(Nc2ncc3nc(-c4cccs4)c(=O)n(Cc4cccs4)c3n2)c1`, the Potency result was “inactive”.

For `Cc1cnc(CNc2nc(-c3ccccc3Cl)nc3ccccc23)cn1`, the Potency result was “inactive”.

As for `CN(Cc1ccco1)c1ncncc1-c1cccc(NS(C)(=O)=O)c1`, the Potency result is “inactive”.

Regarding `O=c1c(-c2ccc(Cl)cc2)nc2cnc(N3CCNCC3)nc2n1CCc1ccccc1`, the Potency entry is “inactive”.

With `COc1ccc(-c2nc3cncnc3n(-c3ccccc3)c2=O)cc1`, the Potency result is “inactive”.

Consider `Cc1noc(C)c1-c1nc(N(C)Cc2ccco2)c2ccccc2n1`, for which the Potency entry was “inactive”.

Consider `COc1cccc(Cn2c(=O)c(CCc3ccccc3)nc3cnc(N4CCOCC4)nc32)c1`, for which the Potency result was “inactive”.

Take `Cc1nc2cnc(Oc3ccccc3)nc2n(Cc2cccs2)c1=O`: the Potency entry was “inactive”.
